Where “and” joins values, the source holds several entries; their conditions need not be identical. Identical values can stand only once. Out of some 350,000 compounds screened, about 1,200 (0.34%) were called active. A call without a number means that no potency is given here. Not shown: some 3% with an inconclusive outcome. This is one part of a sample in which actives are shown more often than they occur. Calls follow the shape of the dose curve; as a rule, active = well fitted inhibition curve with a large enough effect; inconclusive = small, poorly fitted or top-dose-only effect; inactive = no such curve, though single readings can be large or run the other way. Some compounds were tested as several samples or in several runs, with calls that do not always agree.
Potency is read from the fitted curve at half-maximal effect.

Chain of DNA repair nuclease/redox regulator APEX1 (Homo sapiens) (P27695 whole entry, looked up): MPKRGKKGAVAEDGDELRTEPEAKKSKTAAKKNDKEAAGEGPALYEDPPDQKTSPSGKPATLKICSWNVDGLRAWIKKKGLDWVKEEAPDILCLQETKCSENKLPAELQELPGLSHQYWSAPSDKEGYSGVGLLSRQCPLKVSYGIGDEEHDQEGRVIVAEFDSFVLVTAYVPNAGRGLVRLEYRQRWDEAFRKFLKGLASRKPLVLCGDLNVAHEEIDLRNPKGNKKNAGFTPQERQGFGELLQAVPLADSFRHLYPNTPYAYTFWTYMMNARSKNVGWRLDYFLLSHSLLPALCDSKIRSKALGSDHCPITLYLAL

The target in the test is DNA repair nuclease/redox regulator APEX1 (Homo sapiens) (UniProt P27695). The experiment in a line: qHTS Assay for Inhibitors of the Human Apurinic/apyrimidinic Endonuclease 1 (APE1). Also: nearly all actives have a fitted effect of over 55% in size. The settings on record: recombinant APE1, TAMRA/BHQ-2 abasic DNA cleavage fluorescence; series mostly up to 65.8 µM. The source says:
The apurinic/apyrimidinic endonuclease APE1 is the primary mammalian enzyme responsible for the removal of abasic (or AP) sites in DNA and functions centrally in the base excision DNA repair (BER) pathway. […] Thus, targeting APE1 could improve the efficacy of current treatment paradigms by promoting selective sensitization or protection of diseased and normal cells, respectively.
Inhibition of APE1 activity was screened by utilizing double-stranded short substrate containing tetrahydrofuran (THF) abasic site labeled with rhodamine-type fluorophore (TAMRA) at the 5'-end and with non-fluorescent Black Hole Quencher-2 (BHQ-2) at the opposing 3'-end. An increase in the fluorescence intensity due to incision of the abasic site by APE1 was used to measure the enzyme activity.
NIH Chemical Genomics Center [NCGC]
NIH Molecular Libraries Probe Centers Network [MLPCN]
Assay Provider: David M. Wilson, III, National Institute on Aging, NIH
Three uL of enzyme solution (0.75 nM APE1 final concentration) was dispensed to 1536-well Greiner black solid bottom plates. […] The plates were incubated for 15 min at room temperature, and then 1 uL of substrate solution (50 nM final concentration of TAMRA/BHQ-2) was added to start the reaction. The plates were immediately transferred into ViewLux High-throughput CCD imager (Perkin-Elmer) in order to measure the reaction progress in kinetic mode (three reads every 60 seconds) using 525 nm excitation and 598 nm emission fluorescence protocol. The fluorescence intensity difference between the third and the first time points was used to compute reaction progress. Results were normalized to buffer only columns and NSC13755 positive controls and negative control DMSO treated wells.
Regarding `COc1ccc(N2C(=O)/C(=C/c3ccco3)C(=O)NC2=S)cc1`, the Potency was 0.67 µM (active). As for `ClC(Cl)=C(Cl)C(Cl)=C(Cl)Cl`, the Potency result is “inactive”. Regarding `C=CC#N`, the Potency entry was “inactive”.

Take `CC(=O)c1ccc(-c2ccc(Cn3c(C)nc4cc(N)c(C)nc43)cc2)cc1`: the Potency entry was “inactive”.

`CC(CCn1cccn1)NC(=O)CCc1nnc(CCc2ccccc2)o1` (stereo not given): the Potency result is “inactive”. Take `O=C(OCC1O[C@@H](OC(=O)c2cc(O)c(O)c(O)c2)[C@@H](OC(=O)c2cc(O)c(O)c(O)c2)[C@@H](OC(=O)c2cc(O)c(O)c(O)c2)[C@@H]1OC(=O)c1cc(O)c(O)c(O)c1)c1cc(O)c(O)c(O)c1` (stereo not given in full): the Potency was 0.0112 µM (active). With `CC(C)Nc1nc(Cl)nc(NC(C)C)n1`, the Potency result was “inactive and 22.4 µM (active)”. Take `ClCCBr`: the Potency entry is “inactive”. Turning to `Clc1ccccc1`, the Potency entry was “inactive”. `N#CC(C#N)=Cc1cc(O)c(O)c([N+](=O)[O-])c1`: the Potency was 5.62 µM (active). For `CC(C)CC(C)Nc1ccc(Nc2ccccc2)cc1` (stereo not given), the Potency result was “inactive”.

For `Cc1ccnc(-n2c(C)cc(/C=C3\C(=O)NC(=S)N(C)C3=O)c2C)c1`, the Potency result was “inactive”. For `O=c1cc(-c2ccc(O)cc2)oc2c([C@@H]3O[C@H](CO)[C@@H](O)[C@H](O)[C@H]3O)c(O)cc(O)c12`, the Potency was 8.91 µM (active). With `C[C@]12CC[C@@H]3C(=CCc4cc(O)ccc43)[C@@H]1CCC2=O`, the Potency entry was “inactive”. On to `N#Cc1cc(Br)c(O)c(Br)c1`, for which the Potency result was “inactive”. Turning to `CCN(CC)c1nc(C)cc(OP(=S)(OC)OC)n1`, the Potency result is “inactive”. For the compound `CCc1ccc(C2C(C#N)=C(N)Oc3n[nH]c(CC(=O)OC)c32)cc1` (stereo not given), the Potency result is “inactive”. In the case of `CC(C)(c1ccccc1)c1ccc(O)cc1`, the Potency result is “inactive”. Regarding `Cc1cc(-c2n[nH]c(=S)n2-c2ccc(C)c(C)c2)no1`, the Potency result was “inactive”.

Take `C[C@H]1C/C=C/[C@@H]2[C@@H]3O[C@]3(C)[C@@H](C)[C@H]3[C@H](Cc4ccccc4)NC(=O)[C@]32OC(=O)O/C=C/[C@](C)(O)C1=O`: the Potency entry was “inactive”. Turning to `C=CCOC(=O)c1ccccc1C(=O)OCC=C`, the Potency entry was “inactive”. On to `Cc1c(C(=O)O)cccc1-n1c(C)cc(/C=C2\C(=O)NC(=O)N(c3ccc4c(c3)OCO4)C2=O)c1C`, for which the Potency is 14.1 µM (active). Take `CC[N+](C)(CC)CCC[n+]1c(-c2ccccc2)c2cc(N)ccc2c2ccc(N)cc21`: the Potency is 2.12 µM (active). For `Cc1nc(SCC(=O)NC2CCCC2)[nH]c(=O)c1C`, the activity change, negative = inhibition is 63.8% [at 12.4 µM] (inactive). `CCOc1cc(N2CCOCC2)c(OCC)cc1NC(=O)C1=NN(c2cccc(C)c2)C(=O)CC1`: the Potency result is “inactive”. As for `CC(=O)[O][Sn]([c]1ccccc1)([c]1ccccc1)[c]1ccccc1`, the Potency entry was “inactive”. On the same count and under the same terms, then `NCCCCC(N)C(=O)O` (stereo not given), with “inactive”. As for `CN(C)C1C(=O)C(C(N)=O)=C(O)[C@@]2(O)C(=O)C3=C(O)c4c(O)cccc4[C@@](C)(O)C3C[C@@H]12` (stereo not given in full), the Potency entry was “inactive”. On to `CCCCCCCCCCCCN=C(N)N`, for which the Potency result is “inactive”.

Take `CC(C)COC(=O)n1c(=O)oc2ccc(S(=O)(=O)N3CCCCC3)cc21`: the Potency result is “inactive”.

Turning to `CCCCC#N`, the Potency result was “inactive”. With `N#CCCCl`, the Potency result was “inactive”. As to `CC(C)(C)C(O)(CCc1ccc(Cl)cc1)Cn1cncn1` (stereo not given), the Potency entry is “inactive”. In the case of `CCC12CCN(CCc3ccccc3)CC1Oc1c(O)cccc12` (stereo not given), the Potency entry was “inactive”.

In the case of `CC(Cl)Cl`, the Potency entry is “inactive”.
